According to PubChem BioAssay (EPA / NIEHS):
Results filed as inconclusive are left out. Active and inactive are the calls of the source. How the source made its calls: active means hit-call score of the fitted dose curve at least 0.9, where 1 is the maximum; inconclusive means response in the unintended direction; inactive means score below 0.9.

Test: Tanguay_ZF_120hpf_SNOU_legacy: (Legacy) Oregon State University Tanguay Lab 120 Hour Post-fertilization zebrafish Assay for Snout Malformation (AID 2283637)
Summary of the method: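 Dechorionated zebrafish, individually housed from 6 hpf in covered, sealed wells at 28C with 0.64% DMSO vehicle, were examined at 120 hpf for snout malformation. Responses were binary and analysed positive-direction relative to DMSO.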

Compound	outcome	AC50
CNC(=O)N(C)c1nnc(C(C)(C)C)s1	inactive	
Nc1cnn(-c2ccccc2)c(=O)c1Cl	inactive	
COP(=O)(OC)O/C(C)=C/C(=O)N(C)C	inactive	
CCNC(=O)NC(=O)C(C#N)=NOC		24.5 µM (active)
CC(C)=CC1C(C(=O)OCc2coc(Cc3ccccc3)c2)C1(C)C (stereo not drawn)	inactive	
CN/C(=N\[N+](=O)[O-])NCc1cnc(Cl)s1	inactive	
CC(C)Nc1nc(Cl)nc(NC(C)C)n1	inactive	
Cc1cnc(C2=NC(C)(C(C)C)C(=O)N2)c(C(=O)O)c1 (stereo not drawn)	inactive	
CCCC(=NOCC)C1=C(O)CC(CC(C)SCC)CC1=O (stereo not drawn)	inactive	
CCOP(=S)(OCC)Oc1nc(Cl)n(C(C)C)n1	inactive	
CCOc1cc(C(C)(C)C)ccc1C1COC(c2c(F)cccc2F)=N1 (stereo not drawn)	inactive	
N#CN=C1SCCN1Cc1ccc(Cl)nc1	inactive	
COC(=O)c1c(C(F)F)nc(C(F)(F)F)c(C2=NCCS2)c1CC(C)C	inactive	
O=P(O)(O)CCCl	inactive	
Clc1cccc(C(Cl)(Cl)Cl)n1	inactive	
COc1cc(Cl)c(OC)cc1Cl	inactive	
CC(C)C1(C)N=C(c2ncccc2C(=O)O)NC1=O (stereo not drawn)	inactive	

Compound	outcome	AC50
CC1(C)CON(Cc2ccccc2Cl)C1=O	inactive	
COC(=O)NC(=S)Nc1ccccc1NC(=S)NC(=O)OC		50.3 µM (active)
CCOc1nc(C(Cl)(Cl)Cl)ns1	inactive	
COCc1cnc(C2=NC(C)(C(C)C)C(=O)N2)c(C(=O)O)c1 (stereo not drawn)	inactive	
CCSC(=O)N1CCCCCC1	inactive	
O=C(O)c1c(Cl)ccc2cc(Cl)cnc12	inactive	
CCC(C)n1c(=O)[nH]c(C)c(Br)c1=O (stereo not drawn)	inactive	
CCNP(=S)(OC)O/C(C)=C/C(=O)OC(C)C (stereo not drawn)	inactive	
Cc1cc(C)nc(Nc2ccccc2)n1	inactive	
COc1cc(OC)nc(NC(=O)NS(=O)(=O)c2ncccc2OCC(F)(F)F)n1	inactive	
CCN(CC)c1nc(C)cc(OP(=S)(OC)OC)n1	inactive	
CS(=O)(=O)c1cc(C(F)(F)F)ccc1C(=O)c1cnoc1C1CC1	inactive	
CCOc1nc(F)cc2nc(S(=O)(=O)Nc3c(Cl)cccc3Cl)nn12	inactive	
CCCCOCN(C(=O)CCl)c1c(CC)cccc1CC	inactive	
CNC(=O)Oc1cccc2ccccc12	inactive	
N#Cc1c(Cl)cccc1Cl	inactive	
Cc1nc(N(C)C)nc(OC(=O)N(C)C)c1C	inactive	

Test: Tanguay_ZF_120hpf_JAW_legacy: (Legacy) Oregon State University Tanguay Lab 120 Hour Post-fertilization zebrafish Assay for Jaw Malformation (AID 2283638);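 on AC50: active means more embryos with jaw malformation than DMSO controls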
Summary of the method: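 Binary jaw-malformation calls at 120 hpf by brightfield imaging; DMSO (0.64% v/v) = baseline. Embryos: 5D wild-type, pronase-dechorionated, one per well from 6 hpf, static exposure, 28C, sealed, dark.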

Compound	outcome	AC50
CNC(=O)N(C)c1nnc(C(C)(C)C)s1	inactive	
Clc1nc(Cl)nc(Nc2ccccc2Cl)n1	inactive	
Nc1cnn(-c2ccccc2)c(=O)c1Cl	inactive	
COP(=O)(OC)O/C(C)=C/C(=O)N(C)C	inactive	
CCNC(=O)NC(=O)C(C#N)=NOC		19.6 µM (active)
CC(C)=CC1C(C(=O)OCc2coc(Cc3ccccc3)c2)C1(C)C (stereo not drawn)	inactive	
CN/C(=N\[N+](=O)[O-])NCc1cnc(Cl)s1	inactive	
CC(C)Nc1nc(Cl)nc(NC(C)C)n1	inactive	
Cc1cnc(C2=NC(C)(C(C)C)C(=O)N2)c(C(=O)O)c1 (stereo not drawn)	inactive	
CCCC(=NOCC)C1=C(O)CC(CC(C)SCC)CC1=O (stereo not drawn)	inactive	
CCOP(=S)(OCC)Oc1nc(Cl)n(C(C)C)n1	inactive	
CCOc1cc(C(C)(C)C)ccc1C1COC(c2c(F)cccc2F)=N1 (stereo not drawn)	inactive	
N#CN=C1SCCN1Cc1ccc(Cl)nc1	inactive	
COC(=O)c1c(C(F)F)nc(C(F)(F)F)c(C2=NCCS2)c1CC(C)C	inactive	
Clc1cccc(C(Cl)(Cl)Cl)n1	inactive	
COc1cc(Cl)c(OC)cc1Cl	inactive	
CC(C)C1(C)N=C(c2ncccc2C(=O)O)NC1=O (stereo not drawn)	inactive	

Compound	outcome	AC50
CC1(C)CON(Cc2ccccc2Cl)C1=O	inactive	
COC(=O)NC(=S)Nc1ccccc1NC(=S)NC(=O)OC	inactive	
CCOc1nc(C(Cl)(Cl)Cl)ns1	inactive	
COCc1cnc(C2=NC(C)(C(C)C)C(=O)N2)c(C(=O)O)c1 (stereo not drawn)	inactive	
CCSC(=O)N1CCCCCC1	inactive	
O=C(O)c1c(Cl)ccc2cc(Cl)cnc12	inactive	
CCNP(=S)(OC)O/C(C)=C/C(=O)OC(C)C (stereo not drawn)	inactive	
Cc1cc(C)nc(Nc2ccccc2)n1	inactive	
COc1cc(OC)nc(NC(=O)NS(=O)(=O)c2ncccc2OCC(F)(F)F)n1	inactive	
CCN(CC)c1nc(C)cc(OP(=S)(OC)OC)n1	inactive	
CS(=O)(=O)c1cc(C(F)(F)F)ccc1C(=O)c1cnoc1C1CC1	inactive	
CCOc1nc(F)cc2nc(S(=O)(=O)Nc3c(Cl)cccc3Cl)nn12	inactive	
CCCCOCN(C(=O)CCl)c1c(CC)cccc1CC	inactive	
CNC(=O)Oc1cccc2ccccc12	inactive	
N#Cc1c(Cl)cccc1Cl	inactive	
Cc1nc(N(C)C)nc(OC(=O)N(C)C)c1C	inactive	

Test: Tanguay_ZF_120hpf_OTIC_legacy: (Legacy) Oregon State University Tanguay Lab 120 Hour Post-fertilization zebrafish Assay for Otic Vesicle Malformation (AID 2283639)
Summary of the method: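 Statically exposed wild-type 5D zebrafish embryos, kept sealed and dark at 28C through 120 hours post fertilization, were examined by brightfield microscopy for otic vesicle defects. Responses were recorded as present or absent and analysed relative to DMSO.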

Compound	outcome
CNC(=O)N(C)c1nnc(C(C)(C)C)s1	inactive
Nc1cnn(-c2ccccc2)c(=O)c1Cl	inactive
COP(=O)(OC)O/C(C)=C/C(=O)N(C)C	inactive
CCNC(=O)NC(=O)C(C#N)=NOC	inactive
CC(C)=CC1C(C(=O)OCc2coc(Cc3ccccc3)c2)C1(C)C (stereo not drawn)	inactive
CN/C(=N\[N+](=O)[O-])NCc1cnc(Cl)s1	inactive
CN=C=S	inactive
CC(C)Nc1nc(Cl)nc(NC(C)C)n1	inactive
Cc1cnc(C2=NC(C)(C(C)C)C(=O)N2)c(C(=O)O)c1 (stereo not drawn)	inactive
CCCC(=NOCC)C1=C(O)CC(CC(C)SCC)CC1=O (stereo not drawn)	inactive
N#CN=C1SCCN1Cc1ccc(Cl)nc1	inactive
COC(=O)c1c(C(F)F)nc(C(F)(F)F)c(C2=NCCS2)c1CC(C)C	inactive
O=P(O)(O)CCCl	inactive
Clc1cccc(C(Cl)(Cl)Cl)n1	inactive
COc1cc(Cl)c(OC)cc1Cl	inactive
CC(C)C1(C)N=C(c2ncccc2C(=O)O)NC1=O (stereo not drawn)	inactive

Compound	outcome
CC1(C)CON(Cc2ccccc2Cl)C1=O	inactive
COC(=O)NC(=S)Nc1ccccc1NC(=S)NC(=O)OC	inactive
CCSC(=O)N1CCCCCC1	inactive
O=C(O)c1c(Cl)ccc2cc(Cl)cnc12	inactive
CCC(C)n1c(=O)[nH]c(C)c(Br)c1=O (stereo not drawn)	inactive
CCNP(=S)(OC)O/C(C)=C/C(=O)OC(C)C (stereo not drawn)	inactive
Cc1cc(C)nc(Nc2ccccc2)n1	inactive
COc1cc(OC)nc(NC(=O)NS(=O)(=O)c2ncccc2OCC(F)(F)F)n1	inactive
CCN(CC)c1nc(C)cc(OP(=S)(OC)OC)n1	inactive
CS(=O)(=O)c1cc(C(F)(F)F)ccc1C(=O)c1cnoc1C1CC1	inactive
CCOc1nc(F)cc2nc(S(=O)(=O)Nc3c(Cl)cccc3Cl)nn12	inactive
CCCCOCN(C(=O)CCl)c1c(CC)cccc1CC	inactive
CNC(=O)Oc1cccc2ccccc12	inactive
N#Cc1c(Cl)cccc1Cl	inactive
Cc1nc(N(C)C)nc(OC(=O)N(C)C)c1C	inactive
